In PubChem BioAssay (NCI):
This is part of a sample that, as a whole, favours compounds with a hit. Of some 79,000 tested, about 15% had one in any assay. Activity calls are given as the source filed them. No stated cut-off is given here; in the data, active means growth inhibition above about 70%; inactive means the rest.

assay: NCI Yeast Anticancer Drug Screen. Data for the sgs1 mgt1 strain (AID 161);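 further: 0% = growth of cultures given vehicle only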; details: S. cerevisiae sgs1 mgt1 strain, at 50.0 µM, hits give high values
Summary of the method: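 Mutant yeast exposed to compound; growth scored against vehicle-only wells.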

| SMILES | growth inhibition |
| --- | --- |
| COC(=O)c1ccccc1OC(=S)N(C)C | -8.45% (inactive) |
| C=C(C)C#CC1(O)C=C(OC)C(OC)=CC1=O (stereo not given) | -10.1% (inactive) |
| CCOC(=O)/C(C#N)=C\N(C)C | 5.65% (inactive) |
| O=S1c2ccc(Cl)cc2CC(SSC2Cc3cc(Cl)ccc3S(=O)c3ccccc32)c2ccccc21 (stereo not given) | -7.65% (inactive) |
| O=C1OC(=O)c2ccccc21 | -11.4% (inactive) |
| Cc1nc(Nc2ccc(Cl)c(Cl)c2)sc1C(/C=C/c1ccc2c(c1)OCO2)=N/Nc1ccc([N+](=O)[O-])cc1[N+](=O)[O-] | 3.75% (inactive) |
| O=C(N/N=C/c1ccc(Cl)cc1)C(c1ccccc1)N1CCCCC1 (stereo not given) | -0.2% (inactive) |
| O=[N+]([O-])c1ccc(N=NN2CCOCC2)cc1 | -1.4% (inactive) |
| CC(C)(C)C(=O)CC(=O)C(C)(C)C.CC(C)(C)C(=O)CC(=O)C(C)(C)C.CC(C)(C)C(=O)CC(=O)C(C)(C)C.[Co] | 21.4% (inactive) |
| CSC(=N\N=C\c1c(F)cccc1Cl)/N=C/N(C)C | 12.7% (inactive) |
| O=C(O)c1cscc1Cc1ccccc1 | -1.7% (inactive) |
| C=C(CCCC(C)OC(C)OCC)[Si](C)(C)C (stereo not given) | -20.6% (inactive) |
| CC1(C)N=C(N)N=C(N)N1c1cccc(OCc2cccc([N+](=O)[O-])c2)c1 | -31.3% (inactive) |
| Cc1cc(S(=O)(=O)O)c(NC(=O)C(=O)C2C=CCS2(=O)=O)cc1Cl (stereo not given) | -8.65% (inactive) |
| C=C(C)C(=O)OC1C[C@H](COC(C)=O)C2CC=C(CO)C2C2OC(=O)C(=C)[C@H]12 (stereo not given in full) | 10.2% (inactive) |
| CC1(C)[C@H](C(=O)O)CC[C@]1(C)C(=O)O | 1.05% (inactive) |
| Brc1ccc(CN(Cc2ccccc2)Cc2ccccc2)cc1 | 1.55% (inactive) |
| CN(C)c1nc(N)nc(CS)n1 | -9.05% (inactive) |
| CC(=O)Oc1ccc2c(c1)c1c(OC(C)=O)c(N(C)C(C)=O)cc(OC(C)=O)c1n2C | 3.85% (inactive) |
| CN(C)CCSCC(=O)N1c2ccccc2Sc2ccc(Cl)cc21 | -2.9% (inactive) |

| SMILES | growth inhibition |
| --- | --- |
| CC(=O)Oc1cc2c(cc1C(NC(N)=O)c1ccc3c(c1)OCO3)OCO2 (stereo not given) | 1.55% (inactive) |
| CCCCCCCCCCCCN=Cc1cc(Cc2ccc(O)c(C=NCCCCCCCCCCCC)c2)ccc1O | 91.3% (active) |
| O=c1[nH]c(=O)n(C2CC(O)C(CO)O2)cc1/C=C/Br (stereo not given) | -8.95% (inactive) |
| CC(C)(C)OC(=O)CC(c1ccccc1)c1ccccc1 | -8.7% (inactive) |
| CC(=O)OCSc1ncnc2c1ncn2CN1CCOCC1 | -19.9% (inactive) |
| c1ccc(CCCC2Sc3cccc4cccc(c34)S2)cc1 | -18.6% (inactive) |
| Cc1c2oc3c(C)ccc(C(=O)NCCN4CCN(c5ccccc5)CC4)c3nc-2c(C(=O)NCCN2CCN(c3ccccc3)CC2)c(N)c1=O | -8.5% (inactive) |
| CO/N=C1C=C/C(=N\OC)C\1 | 0.5% (inactive) |
| C(CCc1nnc2c(n1)CCCC2)Cc1nnc2c(n1)CCCC2 | -1.05% (inactive) |
| Nc1nc2ncn(CC(O)COC(=O)c3ccccc3)c2c(=O)[nH]1 (stereo not given) | 27.3% (inactive) |
| COC(=O)C1(C(=O)OC)CC(=O)c2c(OC(=O)c3cccc(OC)c3C#N)ccc(OC(=O)c3cccc(OC)c3C#N)c2C1 | -11.5% (inactive) |
| CCCSC(=O)Nc1ccc(Cc2ccc(NC(=O)SCCC)cc2)cc1 | 16.6% (inactive) |
| CCCc1cc(=O)oc2c3c(c4c(c12)OC(C)(C)C=C4)OC(C)[C@H](C)[C@@H]3O (stereo not given in full) | 32% (inactive) |
| COc1cccc(-c2nc(-c3cnccn3)n(Cc3ccccc3)n2)c1 | -59.8% (inactive) |
| Cc1nc2nc(N)nnc2c(=O)[nH]1 | -18.8% (inactive) |
| C(=C\P(c1ccccc1)c1ccccc1)/P(/C=C/P(c1ccccc1)c1ccccc1)c1ccccc1 | -42.1% (inactive) |
| O=C(c1cccs1)c1cccs1 | -17.6% (inactive) |
| Cc1cn(C2CC(OC(=O)C(Cc3ccccc3)NC(=O)OCc3ccccc3)C(COC(=O)C(Cc3ccccc3)NC(=O)OCc3ccccc3)O2)c(=O)[nH]c1=O (stereo not given) | -13.3% (inactive) |
| C/C(=C(/O)c1ccc(Cl)cc1)c1nc2cc(Cl)cc([N+](=O)[O-])c2[nH]c1=O | 24.6% (inactive) |
| CC(=O)OCC1OC(OC(C)=O)C(NS(=O)(=O)Cc2ccccc2)C(OC(C)=O)C1OC(C)=O (stereo not given) | 13.7% (inactive) |

assay: NCI Yeast Anticancer Drug Screen. Data for the cln2 rad14 strain (AID 165);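 further: 0% = growth equal to vehicle treated cultures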; details: S. cerevisiae cln2 rad14 strain, at 50.0 µM, hits give high values
Summary of the method: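 Test compounds were added to cln2 rad14 yeast cultures; inhibition of growth was then determined by comparison with vehicle treatment.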

| SMILES | growth inhibition |
| --- | --- |
| COC(=O)c1ccccc1OC(=S)N(C)C | -29.1% (inactive) |
| C=C(C)C#CC1(O)C=C(OC)C(OC)=CC1=O (stereo not given) | -61.9% (inactive) |
| CCOC(=O)/C(C#N)=C\N(C)C | 5.65% (inactive) |
| O=S1c2ccc(Cl)cc2CC(SSC2Cc3cc(Cl)ccc3S(=O)c3ccccc32)c2ccccc21 (stereo not given) | 6.15% (inactive) |
| O=C1OC(=O)c2ccccc21 | -24.8% (inactive) |
| Cc1nc(Nc2ccc(Cl)c(Cl)c2)sc1C(/C=C/c1ccc2c(c1)OCO2)=N/Nc1ccc([N+](=O)[O-])cc1[N+](=O)[O-] | 3.45% (inactive) |
| O=C(N/N=C/c1ccc(Cl)cc1)C(c1ccccc1)N1CCCCC1 (stereo not given) | 4.6% (inactive) |
| O=[N+]([O-])c1ccc(N=NN2CCOCC2)cc1 | -1% (inactive) |
| CC(C)(C)C(=O)CC(=O)C(C)(C)C.CC(C)(C)C(=O)CC(=O)C(C)(C)C.CC(C)(C)C(=O)CC(=O)C(C)(C)C.[Co] | 16% (inactive) |
| CSC(=N\N=C\c1c(F)cccc1Cl)/N=C/N(C)C | 14.8% (inactive) |
| O=C(O)c1cscc1Cc1ccccc1 | -21.1% (inactive) |
| C=C(CCCC(C)OC(C)OCC)[Si](C)(C)C (stereo not given) | -7.15% (inactive) |
| CC1(C)N=C(N)N=C(N)N1c1cccc(OCc2cccc([N+](=O)[O-])c2)c1 | 24.6% (inactive) |
| Cc1cc(S(=O)(=O)O)c(NC(=O)C(=O)C2C=CCS2(=O)=O)cc1Cl (stereo not given) | 1.8% (inactive) |
| C=C(C)C(=O)OC1C[C@H](COC(C)=O)C2CC=C(CO)C2C2OC(=O)C(=C)[C@H]12 (stereo not given in full) | -1.25% (inactive) |
| CC1(C)[C@H](C(=O)O)CC[C@]1(C)C(=O)O | 19.2% (inactive) |
| Brc1ccc(CN(Cc2ccccc2)Cc2ccccc2)cc1 | -10.4% (inactive) |
| CN(C)c1nc(N)nc(CS)n1 | 10.3% (inactive) |
| CC(=O)Oc1ccc2c(c1)c1c(OC(C)=O)c(N(C)C(C)=O)cc(OC(C)=O)c1n2C | 12.4% (inactive) |
| CN(C)CCSCC(=O)N1c2ccccc2Sc2ccc(Cl)cc21 | 17.6% (inactive) |

| SMILES | growth inhibition |
| --- | --- |
| CC(=O)Oc1cc2c(cc1C(NC(N)=O)c1ccc3c(c1)OCO3)OCO2 (stereo not given) | -11.2% (inactive) |
| CCCCCCCCCCCCN=Cc1cc(Cc2ccc(O)c(C=NCCCCCCCCCCCC)c2)ccc1O | 84.2% (active) |
| O=c1[nH]c(=O)n(C2CC(O)C(CO)O2)cc1/C=C/Br (stereo not given) | -5.4% (inactive) |
| CC(C)(C)OC(=O)CC(c1ccccc1)c1ccccc1 | -41.5% (inactive) |
| CC(=O)OCSc1ncnc2c1ncn2CN1CCOCC1 | 1.8% (inactive) |
| c1ccc(CCCC2Sc3cccc4cccc(c34)S2)cc1 | 14.4% (inactive) |
| Cc1c2oc3c(C)ccc(C(=O)NCCN4CCN(c5ccccc5)CC4)c3nc-2c(C(=O)NCCN2CCN(c3ccccc3)CC2)c(N)c1=O | -11.3% (inactive) |
| CO/N=C1C=C/C(=N\OC)C\1 | 7.55% (inactive) |
| C(CCc1nnc2c(n1)CCCC2)Cc1nnc2c(n1)CCCC2 | -12.1% (inactive) |
| Nc1nc2ncn(CC(O)COC(=O)c3ccccc3)c2c(=O)[nH]1 (stereo not given) | 28.3% (inactive) |
| COC(=O)C1(C(=O)OC)CC(=O)c2c(OC(=O)c3cccc(OC)c3C#N)ccc(OC(=O)c3cccc(OC)c3C#N)c2C1 | -4.35% (inactive) |
| CCCSC(=O)Nc1ccc(Cc2ccc(NC(=O)SCCC)cc2)cc1 | 21.8% (inactive) |
| CCCc1cc(=O)oc2c3c(c4c(c12)OC(C)(C)C=C4)OC(C)[C@H](C)[C@@H]3O (stereo not given in full) | 8.85% (inactive) |
| COc1cccc(-c2nc(-c3cnccn3)n(Cc3ccccc3)n2)c1 | -22% (inactive) |
| Cc1nc2nc(N)nnc2c(=O)[nH]1 | -13.8% (inactive) |
| C(=C\P(c1ccccc1)c1ccccc1)/P(/C=C/P(c1ccccc1)c1ccccc1)c1ccccc1 | 8.15% (inactive) |
| O=C(c1cccs1)c1cccs1 | -67% (inactive) |
| Cc1cn(C2CC(OC(=O)C(Cc3ccccc3)NC(=O)OCc3ccccc3)C(COC(=O)C(Cc3ccccc3)NC(=O)OCc3ccccc3)O2)c(=O)[nH]c1=O (stereo not given) | -26.7% (inactive) |
| C/C(=C(/O)c1ccc(Cl)cc1)c1nc2cc(Cl)cc([N+](=O)[O-])c2[nH]c1=O | -4.55% (inactive) |
| CC(=O)OCC1OC(OC(C)=O)C(NS(=O)(=O)Cc2ccccc2)C(OC(C)=O)C1OC(C)=O (stereo not given) | -1.35% (inactive) |
